Here are results for ten molecules from ChEMBL document CHEMBL1157539, “Thousands of chemical starting points for antimalarial lead identification” (Nature, 2010).

What all share (assay type): functional
Assay [1] relates to Plasmodium falciparum. In words: GSK_TCMDC: Inhibition of Plasmodium falciparum 3D7 in whole red blood cells, using parasite LDH activity as an index of growth. Test compounds present at 2uM.
Assay [2] has as its system Plasmodium falciparum. Nature of the assay: GSK_TCMDC: Inhibition of Plasmodium falciparum Dd2 in whole red blood cells, using parasite LDH activity as an index of growth. Test compounds present at 2uM.
Assay [3] concerns HepG2. In words: GSK_TCMDC: Percent inhibition of human HepG2 cell line. Test compounds present at 10uM.

In the case of `Cl.Nc1ccc(Nc2ccnc3ccc(C(F)(F)F)cc23)cc1O`, the Inhibition in assay [1] was determined as 98%; in assay [2], 59%; in assay [3], 1%.
For `Br.CCCCCCn1c2c(c(=N)c3c1CCC3)CCCC2`, the Inhibition in assay [1] is 99%; in assay [2], 76%; in assay [3] it was 31%.
The like results for `Cc1cccc2nc(-c3ccc(-c4cccc(CNCCCNS(C)(=O)=O)c4)cc3)[nH]c12.O=C(O)C(F)(F)F` were, in that order, 99%, 5% and 5%.
For `Cc1cc(C)c(C)c(S(=O)(=O)N2CCCCC(c3ccc(F)c(F)c3)=N2)c1C`, the Inhibition in assay [1] came out at 86%; in assay [2] it was 60%; in assay [3], 5%.
The like results for `CC1CCCCC1N(C)C1CCN(CCCNC(=O)C=Cc2cccc(C(F)(F)F)c2)CC1` (stereo not given) were, in that order, 100%, 17% and 47%.
The like results for `CCOc1cccc2nc(NCCCNCc3ccc(Cl)c(Cl)c3)cc(NCCCNCc3ccc(Cl)c(Cl)c3)c12` were, in that order, 98%, 58% and 96%.
The like results for `CCN(CC)CCN(Cc1ccc(-c2ccc(Cl)cc2)cc1)C(=O)Cn1cc(CN(C)C)c(=O)nc1SCc1ccc(F)cc1` were, in that order, 99%, 99% and 49%.
`Cc1ccc(NC(=O)c2ccc(-c3cc4cc(Cl)c(Cl)cc4[nH]3)cc2)cc1OCCN1CCCC1.O=C(O)C(F)(F)F`: the Inhibition is on record as 100% in assay [1], 90% in assay [2] and 7% in assay [3].
The like results for `N#CCCN1CCN(Cc2cccc(-c3ccc(-c4nc5ccccc5[nH]4)s3)c2)CC1.O=C(O)C(F)(F)F` were, in that order, 96%, 8% and 48%.
With `Cc1ccc(Nc2ccnc(Nc3ccc(C)c(F)c3)n2)cc1O.Cl`, the Inhibition was 100% in assay [1], 27% in assay [2] and 4% in assay [3].
